A selection: hits, their analogues and other compounds. The true share with any hit is near 4.1%.
Casp6 inh: human caspase-6 inhibitors, primary screen, biochemical, VEID-R110 fluorescence, single point, set 2. purified caspase-6, Z-VEID-R110 cleavage fluorescence. inhibition, % at 12.5 µM. 350,000 compounds, 0.53% hits;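 active = mean inhibition across replicates at least about 35%, with every replicate also reaching that limit, limit read from the data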;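 note: 0% = median of neutral control wells and 100% = no fluorescence left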
F508del corr: F508del CFTR correction, initial screen, CFBE line, single point; CFBE cells, YFP halide quenching; stimulated with forskolin plus potentiator P3; % fluorescence drop versus neutral controls; activity (quench increase), % at 7.58 µM; 350,000 compounds, 0.36% hits;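 active = mean added fluorescence quench of at least 8% versus neutral control, with both replicates also reaching 8%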;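 note: cells transiently co-express mutant CFTR-F508del with the halide-sensitive YFP; corrector assay measuring rescue of mutant channel to the surface after 24 h compound exposure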
NSD2 HMT inh: NSD2 histone methyltransferase inhibitors, primary screen, biochemical, AlphaScreen, single concentration, set 2; NSD2 peptide methylation, 120 min; inhibition, % at 12.5 µM; 310,000 compounds, 0.54% hits; AID 743445, 2014; Histone-lysine N-methyltransferase NSD2 (Homo sapiens), O96028; in the data active = inhibition above about 50%
HIV Env fusion: inhibitors of HIV-1 Env-driven cell-cell fusion, primary screen, HeLa-JRFL effector, CEM21 target cells, luciferase; 360,000 compounds, 1.1% hits; AID 651610, 2012; inhibition, % at 12.3 µM;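 active = mean replicate inhibition score of at least 50 and every replicate individually at or above 50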;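 note: 0% = plate neutral controls and 100% = maraviroc near 300 nM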
ALR inh: inhibitors of human ALR sulfhydryl oxidase, primary screen, biochemical, H2O2 detection, HRP-luminol luminescence, single point; purified ALR, DTT oxidation; inhibition, % (test concentration not listed); AID 485317, 2010; 290,000 compounds, 3.8% hits; FAD-linked sulfhydryl oxidase ALR (Homo sapiens), P55789;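 active = mean replicate inhibition above about 79%, with every replicate also reaching it, limit read from the data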
Target sequence (P55789 whole entry, looked up): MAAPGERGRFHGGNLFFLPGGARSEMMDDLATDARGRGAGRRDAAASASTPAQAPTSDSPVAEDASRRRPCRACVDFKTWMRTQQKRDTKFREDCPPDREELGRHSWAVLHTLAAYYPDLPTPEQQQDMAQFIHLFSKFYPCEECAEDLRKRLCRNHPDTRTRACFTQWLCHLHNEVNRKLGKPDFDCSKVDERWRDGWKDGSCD
PglD DTNB: C. jejuni PglD acetyltransferase inhibitors, primary screen, biochemical, DTNB colorimetric, single point. inhibition, % at 12.5 µM. 360,000 compounds, 0.098% hits. purified PglD enzyme, DTNB colorimetric CoA detection; in the data active = inhibition above about 16%, passing the limit was not always enough
The depositor's hits bear a star; [ ] = dose if it differs, or a comment.

Screening O=C(/C=C/c1ccco1)c1cccnc1 returned Casp6 inh 65*, F508del corr 2, NSD2 HMT inh 28, HIV Env fusion -4 and ALR inh -14.
Screening CSc1ncc(Cl)c(C(=O)Nc2cccc(C)c2)n1 returned NSD2 HMT inh -1, HIV Env fusion 6 and ALR inh 2.
Screening CCn1cnc2c1c(=O)n(CC(=O)OC)c(=O)n2Cc1ccccc1 returned Casp6 inh -2, F508del corr -4, NSD2 HMT inh -2, HIV Env fusion 2, ALR inh 0 and PglD DTNB 4.
`Cc1noc(C)c1NC(=O)Nc1ccc2c(c1)C(=O)N([C@H](C)CO)C[C@H](C)[C@@H](CN(C)C(=O)Nc1ccc(F)cc1)OCCCC[C@H](C)O2` gave Casp6 inh -4, F508del corr -5, HIV Env fusion 13[16.7 µM] and PglD DTNB 0.
Screening COCC(=O)N1CC2(C1)[C@@H](c1ccc(-c3cccc(F)c3)cc1)[C@H](CO)N2C(=O)COC returned Casp6 inh 2 and F508del corr -2.
O=c1c2ccccc2oc2cc(-c3ccc4[nH]ccc4c3)ccc12 was read as Casp6 inh -3, F508del corr 10*, HIV Env fusion inactive, ALR inh -4 and PglD DTNB 1.
`C[C@H](CO)N1C[C@H](C)[C@@H](CN(C)C(=O)C2CCC2)Oc2cc(-c3ccc(F)cc3)ccc2S1(=O)=O` gave F508del corr -5 and HIV Env fusion 8[16.7 µM].
CN(C)CC#Cc1ccc([C@@H]2[C@H]3CN(C(=O)C4CC4)CCCCN3[C@H]2CO)cc1 was read as F508del corr -1 and PglD DTNB 1.
For CCCc1nc(SCC(=O)NC2CCCC2)c2ccccc2n1 the results were Casp6 inh -4, F508del corr 1, NSD2 HMT inh 1 and HIV Env fusion 18.
Screening COc1ccc(-c2ccc(C3[C@@H]4CN(S(=O)(=O)c5cccc(C)c5)C[C@H]3N4)cc2)cc1 (stereo partly specified) returned Casp6 inh 4 and F508del corr 3.
For CCN1C(=O)[C@@H]2[C@@H]3CN(S(=O)(=O)c4ccc(C)cc4)[C@@H](c4cccc5ccccc45)[C@@H]3C(=O)C[C@@H]2C1=O the results were Casp6 inh -1, F508del corr -2, HIV Env fusion -27 and PglD DTNB 0.
Screening CCCC(=O)OCCNc1cc(Sc2nccn2C)c2nonc2c1[N+](=O)[O-] returned HIV Env fusion -179 and ALR inh 97*.
COc1cc(C(=O)O[C@H]2CC(C)=CC[C@@]3(C)CC[C@@](O)(C(C)C)[C@H]23)ccc1O was read as Casp6 inh 3, F508del corr 5, NSD2 HMT inh 10, HIV Env fusion 88*, ALR inh 6 and PglD DTNB 7.
Screening COc1ccc(CNC(=O)CC2C(=O)NCCN2C2Cc3ccccc3C2)cc1 (stereo unspecified) returned Casp6 inh 4, F508del corr 1, NSD2 HMT inh 2, HIV Env fusion 61*, ALR inh -17 and PglD DTNB 10.
`CCOC(=O)c1nc(Nc2ccc(N3CCC(C)CC3)cc2)c2ccccc2n1` gave Casp6 inh 0, F508del corr 2, HIV Env fusion 62*, ALR inh 54 and PglD DTNB 1.
Screening CCCN1[C@@H]2c3ccc(C4=CCCC4)c(=O)n3C[C@H]1[C@H](CO)[C@H]2C(=O)NCc1ccccn1 returned Casp6 inh 1, F508del corr -1 and PglD DTNB 1.
For C/C=C/c1ccc([C@@H]2[C@H](CO)N(C(=O)C3CCCC3)C23CN(S(C)(=O)=O)C3)cc1 the results were Casp6 inh 58* and F508del corr 4.

Compound activity: PubChem BioAssay, Broad Institute
